The supplement of paper PMC13172266
Where a name gives a salt, the structure may show the parent alone.

Legend:
Test in all cases: cell proliferation relative to vehicle (% of vehicle); higher = less growth inhibition
Details in all cases: 72 h
[1] = tested on: U2932 TK216-resistant clone 2
Method in brief: (§1)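 Parental U2932 cells (ABC-DLBCL) and two clones made resistant to an ETS-targeting agent by almost a year of repeated exposure were treated for 72 h with 348 targeted inhibitors at 500 nM or 50 nM. MTT was then applied for 4 h, the reaction was stopped with 25% SDS, and absorbance was measured on a Cytation 3. Values express proliferation as percent of proliferating cells compared with DMSO vehicle.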

[2] = tested on: U2932 TK216-resistant clone 3
Method in brief: as §1

[3] = tested on: U2932 parental
Method in brief: as §1

| Compound | cell proliferation ([1]; 50 nM) | cell proliferation ([1]; 500 nM) | cell proliferation ([2]; 50 nM) | cell proliferation ([2]; 500 nM) | cell proliferation ([3]; 50 nM) | cell proliferation ([3]; 500 nM) |
| --- | --- | --- | --- | --- | --- | --- |
| O=C(NCc1ccncc1)C12CC3CC(C1)CC(c1ccc(Cl)cc1)(C3)C2 | 105 | 91.5 | 105 | 98.3 | 98.2 | 98.2 |
| O=c1sn(-c2cccc3ccccc23)c(=O)n1Cc1ccccc1 [Tideglusib] | 94 | 106 | 103 | 101 | 89.3 | 93.1 |
| CN(C)C(=N)NC(=N)N [Metformin HCl] | 110 | 102 | 113 | 108 | 99.9 | 98.9 |
| COc1cc([C@@H]2c3cc4c(cc3[C@@H](O[C@@H]3O[C@@H]5CO[C@@H](C)O[C@H]5[C@H](O)[C@H]3O)[C@H]3COC(=O)[C@H]23)OCO4)cc(OC)c1O [Etoposide] | 95.7 | 53.8 | 99.3 | 74.9 | 93.3 | 68.8 |
| CC[C@H](CO)Nc1nc(NCc2ccccc2)c2ncn(C(C)C)c2n1 [Roscovitine (Seliciclib,CYC202)] | 105 | 102 | 107 | 107 | 99.6 | 106 |
| O=C(/C=C/c1ccc(CN(CCO)CCc2c[nH]c3ccccc23)cc1)NO [LAQ824 (Dacinostat)] | 41.2 | 5.42 | 48.6 | 12.4 | 33.6 | 0.789 |
| Nc1ccc(C(=O)Nc2cccc(-c3nc(N4CCOCC4)c4oc5ncccc5c4n3)c2)cn1 | 98.7 | 104 | 102 | 104 | 102 | 103 |
| Cc1cnc(Nc2ccc(N3CCN(C)CC3)cc2)nc1Nc1cccc(S(=O)(=O)NC(C)(C)C)c1 | 95.6 | 70.3 | 90 | 65.2 | 89.4 | 79.5 |
| COc1cc2c(Oc3ccc4[nH]c(C)cc4c3F)ncnc2cc1OCCCN1CCCC1 [Cediranib (AZD2171)] | 105 | 92.6 | 99.8 | 83 | 96.7 | 90.4 |
| CCCCCOC(=O)Nc1nc(=O)n([C@@H]2O[C@H](C)[C@@H](O)[C@H]2O)cc1F [Capecitabine] | 103 | 105 | 104 | 108 | 99.9 | 98.3 |
| CC(C)(C(=O)NCC(F)(F)C(F)(F)F)C(=O)N[C@@H]1C(=O)Nc2ccccc2-c2ccccc21 | 105 | 109 | 105 | 100 | 98.7 | 86.5 |
| COc1ccc2c(Oc3ccc(NC(=O)c4c(C)n(CC(C)(C)O)n(-c5ccccc5)c4=O)nc3)ccnc2c1 | 102 | 103 | 95.4 | 97.4 | 103 | 97 |
| NC(=O)Nc1cc(-c2cccc(F)c2)sc1C(=O)N[C@H]1CCCNC1 | 89.8 | 13.6 | 91.8 | 18.9 | 83 | 11.5 |
| FC(F)c1nc2ccccc2n1-c1nc(N2CCOCC2)nc(N2CCOCC2)n1 | 95.8 | 42.5 | 93.6 | 46 | 89.9 | 46.8 |
| CN(C)Cc1c(C(=O)NCCOc2ccc(C(=O)NO)cc2)oc2ccccc12 | 99.6 | 40.3 | 91.6 | 47.6 | 81.5 | 32.6 |
| CCCc1ccc(OCC(=O)N(Cc2nc(-c3cccnc3)no2)C(C)C)cc1 | 107 | 102 | 103 | 101 | 85.2 | 97.7 |
| COc1cc(Nc2ncc3c(n2)-c2ccc(Cl)cc2C(c2c(F)cccc2OC)=NC3)ccc1C(=O)O [Alisertib (MLN8237)] | 73.6 | 79.3 | 61.8 | 72.8 | 52.2 | 53.2 |
| CC(C)(C)c1cnc(CSc2cnc(NC(=O)C3CCNCC3)s2)o1 | 91.1 | 14.7 | 77.8 | 17.2 | 90.1 | 12.1 |
| COc1ccc(-c2ccc3c(N4CCOC[C@@H]4C)nc(N4CCOC[C@@H]4C)nc3n2)cc1CO | 72.7 | 34.8 | 75.1 | 40.2 | 63.8 | 35.1 |
| Cc1ccc(NC(=O)c2ccc(CN3CCN(C)CC3)cc2)cc1Nc1nc(-c2cccnc2)cs1 [Masitinib (AB1010)] | 95.6 | 83.5 | 100 | 86.2 | 92.5 | 92.7 |
| CN1CCC(Nc2nc(Nc3ccc(Oc4ccccc4)cc3)c3c(=O)[nH]cc(Br)c3n2)CC1 | 100 | 83.1 | 99.4 | 83.4 | 89.6 | 85.5 |
| O=C1c2c(O)ccc(O)c2C(=O)c2c(NCCNCCO)ccc(NCCNCCO)c21 [Mitoxantrone] | 12 | 5.19 | 16 | 15 | 18.8 | 8.11 |
| CC(=O)Nc1cccc(-n2c(=O)n(C3CC3)c(=O)c3c(Nc4ccc(I)cc4F)n(C)c(=O)c(C)c32)c1 | 103 | 105 | 98.2 | 93.7 | 92.9 | 94.4 |
| O=c1oc2c(O)c(O)cc3c(=O)oc4c(O)c(O)cc1c4c23 [Ellagic acid] | 99 | 110 | 106 | 107 | 101 | 100 |

| Compound | cell proliferation ([1]; 50 nM) | cell proliferation ([1]; 500 nM) | cell proliferation ([2]; 50 nM) | cell proliferation ([2]; 500 nM) | cell proliferation ([3]; 50 nM) | cell proliferation ([3]; 500 nM) |
| --- | --- | --- | --- | --- | --- | --- |
| COc1cc2c(NC3CCN(CC4CCCCC4)CC3)nc(N3CCCN(C(C)C)CC3)nc2cc1OCCCN1CCCCC1 | 95.3 | 105 | 91.4 | 115 | 96.3 | 110 |
| C[C@@H]1C[C@H]2[C@@H]3CCC4=CC(=O)C=C[C@]4(C)[C@@]3(F)[C@@H](O)C[C@]2(C)[C@@]1(O)C(=O)CO [Dexamethasone (DHAP)] | 76.1 | 79 | 80.9 | 71.2 | 77.4 | 74.2 |
| CO[C@H]1C[C@@H]2CC[C@@H](C)[C@@](O)(O2)C(=O)C(=O)N2CCCC[C@H]2C(=O)O[C@H]([C@H](C)C[C@@H]2CC[C@@H](OP(C)(C)=O)[C@H](OC)C2)CC(=O)[C@H](C)/C=C(\C)[C@@H](O)[C@@H](OC)C(=O)[C@H](C)C[C@H](C)/C=C/C=C/C=C/1C [Ridaforolimus (Deforolimus, MK-8669)] | 67.9 | 64.3 | 62.2 | 58.5 | 56.4 | 57.2 |
| Oc1ccc(-c2nc(-c3ccc(F)cc3)c(-c3ccncc3)[nH]2)cc1 | 109 | 105 | 96.2 | 98.7 | 102 | 99.2 |
| CC[C@@](C)(Nc1ccnc(-c2c[nH]c3ncccc23)n1)C(=O)NCC(F)(F)F [Decernotinib (VX-509)] | 103 | 92.4 | 97.4 | 105 | 98.2 | 98.6 |
| COc1cc(OCc2cccc(-c3ccccc3)c2C)cc(OC)c1CN1CCCC[C@H]1C(=O)O [PD-1/PD-L1 inhibitor 1] | 103 | 99.6 | 96.8 | 104 | 101 | 95.3 |
| Cc1ccc(C(=O)N(CCCN)[C@@H](c2nc3cc(Cl)ccc3c(=O)n2Cc2ccccc2)C(C)C)cc1 | 13 | 10.8 | 7.24 | 5.07 | 9.61 | 10.2 |
| CCn1c(-c2nonc2N)nc2c(C#CC(C)(C)O)ncc(OC[C@H]3CCCNC3)c21 | 91.1 | 54.1 | 97 | 66.9 | 90.5 | 58.6 |
| O=C(O)C(Cc1c[nH]c2ccccc12)N1C(=O)c2ccccc2C1=O (configuration not stated) | 97.2 | 102 | 99.2 | 98 | 100 | 96.1 |
| CCOC(=O)C1=C(N)Oc2ccc(Br)cc2C1C(C#N)C(=O)OCC (configuration not stated) | 103 | 95.7 | 109 | 100 | 98.4 | 97.6 |
| N#C/C(=C(/N)Sc1ccc(N)cc1)c1ccccc1C(F)(F)F | 102 | 98 | 90.8 | 92.8 | 104 | 99.2 |
| C[C@@H](N)[C@H]1CC[C@H](C(=O)Nc2ccncc2)CC1 | 98.8 | 102 | 100 | 103 | 94.8 | 97.7 |
| COc1ccccc1OCC(O)CN1CCN(CC(=O)Nc2c(C)cccc2C)CC1 (configuration not stated) [Ranolazine] | 97.6 | 91.3 | 95 | 101 | 106 | 99.1 |
| Oc1c2ccccc2c2c3c(cccc13)N=N2 | 101 | 113 | 105 | 104 | 103 | 101 |
| COc1cc2c(Oc3ccc(NC(=O)C4(C(=O)Nc5ccc(F)cc5)CC4)cc3F)ccnc2cc1OCCCN1CCOCC1 | 101 | 69.7 | 98.3 | 66 | 92.7 | 58.9 |
| CC(C)N(C[C@H]1O[C@@H](n2cnc3c(N)ncnc32)[C@H](O)[C@@H]1O)[C@H]1C[C@@H](CCc2nc3cc(C(C)(C)C)ccc3[nH]2)C1 | 98.8 | 91.9 | 97.2 | 91.6 | 101 | 95.4 |
| C[C@]12CC[C@@H]3c4ccc(O)cc4C[C@@H](CCCCCCCCC[S+]([O-])CCCC(F)(F)C(F)(F)F)[C@H]3[C@@H]1CC[C@@H]2O (some centres not stated) [Fulvestrant] | 98.2 | 101 | 103 | 104 | 98.8 | 93.9 |
| OCCn1cc(-c2cnc3nnn(Cc4ccc5ncccc5c4)c3n2)cn1 | 111 | 107 | 105 | 107 | 99.4 | 104 |
| CO[C@H]1/C=C\C=C(/C)C(=O)NC2=CC(=O)C(NCCN(C)C)=C(C[C@@H](C)C[C@H](OC)[C@H](O)[C@@H](C)/C=C(\C)[C@@H]1OC(N)=O)C2=O [17-DMAG (Alvespimycin) HCl] | 46.7 | 3.06 | 42.3 | 17 | 67 | 3.09 |
| O=C(CCCCCCNC(=O)c1cnc(N(c2ccccc2)c2ccccc2)nc1)NO [Rocilinostat (ACY-1215)] | 104 | 104 | 110 | 96.5 | 98.5 | 92.2 |
| Cc1cnc(-c2ccccc2C(C)C)nc1NCc1ccc(-n2ccnn2)cc1 | 108 | 97.8 | 105 | 108 | 101 | 98.5 |
| COc1ccc(C2=N[C@@H](c3ccc(Cl)cc3)[C@@H](c3ccc(Cl)cc3)N2C(=O)N2CCNC(=O)C2)c(OC(C)C)c1 [Nutlin-3] | 106 | 97.3 | 109 | 103 | 99.8 | 99.6 |
| C=CCNC1=C2C[C@@H](C)C[C@H](OC)[C@H](O)[C@@H](C)/C=C(\C)[C@H](OC(N)=O)[C@@H](OC)/C=C\C=C(/C)C(=O)NC(=CC1=O)C2=O [17-AAG (Tanespimycin)] | 103 | 115 | 105 | 114 | 96.7 | 107 |
